PubChem BioAssay (Tox21)
Results filed as inconclusive are left out. A call without a number means that no potency is given here. Active and inactive are the calls of the source. Unless noted, the call rests on the fitted dose curve; in most records, active means well fitted curve in the direction sought with a large enough effect in the repeat runs; inconclusive means weak or mixed curves; inactive means no such curve, though single readings can be large; an effect the other way counts as inactive or inconclusive.

biological target: Thyrotropin-releasing hormone receptor (Homo sapiens) (UniProt P34981); assay: qHTS assay to identify small molecule agonists of the thyrotropin-releasing hormone receptor (TRHR) signaling pathway (AID 1346891; calls by dose curve;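 further: HEK293 cells expressing TRHR with calcium dye readout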); conditions: TRHR-HEK293 calcium fluorescence, agonist mode; series mostly up to 57.6 µM
Summary of the method: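 Cells: TRHR-Hek293, seeded and incubated 18 h. Dye loading: 2 h at 37 °C. Compound added from DMSO stock by pin tool. Read-out: kinetic calcium fluorescence over 3 min.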

Sequence of Thyrotropin-releasing hormone receptor (Homo sapiens) (P34981 whole entry, looked up): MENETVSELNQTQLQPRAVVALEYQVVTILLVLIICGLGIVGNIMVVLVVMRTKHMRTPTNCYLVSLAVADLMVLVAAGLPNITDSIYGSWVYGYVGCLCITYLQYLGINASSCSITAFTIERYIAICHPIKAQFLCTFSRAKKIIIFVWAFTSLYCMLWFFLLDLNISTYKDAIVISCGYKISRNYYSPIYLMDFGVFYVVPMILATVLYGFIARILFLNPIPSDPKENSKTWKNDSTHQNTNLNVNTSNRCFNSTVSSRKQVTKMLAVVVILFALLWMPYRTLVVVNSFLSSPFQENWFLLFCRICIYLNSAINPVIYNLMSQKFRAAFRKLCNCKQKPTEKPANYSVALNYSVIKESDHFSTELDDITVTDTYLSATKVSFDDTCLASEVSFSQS

With `CN(c1nccc(=O)[nH]1)C1CCN(c2nc3ccccc3n2Cc2ccc(F)cc2)CC1` as the molecule, how does the Potency read?
The Potency was “inactive”.

With `CCCCOC(=O)c1ccccc1C(=O)OCC(CC)CCCC` (centres undefined) as the molecule, how does the Potency read?
Its Potency is “inactive”.

For `COCCCCCCCCOCCC[Si](C)(O[Si](C)(C)C)O[Si](C)(C)C`, which Potency is on record?
The Potency was “inactive”.

Which Potency does the source give for `C=C(C)C(=O)OCCN(C)C` here?
Its Potency is “inactive”.

Which Potency does the source give for `CC(C)(C)c1ccc(S)cc1` here?
Its Potency is “inactive”.

For `CN1CCN(C2=Nc3ccccc3Sc3ccc(Cl)cc32)CC1`, which Potency is on record?
Its Potency is “inactive”.

For `CCC(C)N(C)C(=O)c1cc2ccccc2c(-c2ccccc2Cl)n1` (centres undefined), which Potency is on record?
Its Potency is “inactive”.

For `Cc1ccccn1`, which Potency is on record?
The Potency was “inactive”.

Which Potency does the source give for `N#Cc1c(F)cccc1F` here?
Its Potency is “inactive”.

With `CN(C)CC/C=C1\c2ccccc2COc2ccccc21` as the molecule, how does the Potency read?
The Potency was “inactive”.

With `O=C(O)Cc1cc(I)c(Oc2ccc(O)c(I)c2)c(I)c1` as the molecule, how does the Potency read?
Its Potency is “inactive”.

For `CC(=O)N(O)CCCCCNC(=O)CCC(=O)N(O)CCCCCNC(=O)CCC(=O)N(O)CCCCCN`, which Potency is on record?
The Potency was “inactive”.

Which Potency does the source give for `C=CCCCCCC` here?
Its Potency is “inactive”.

Which Potency does the source give for `O=C1CCCCCO1` here?
Its Potency is “inactive”.

With `O=C(c1ccc(O)cc1)c1ccc(O)cc1` as the molecule, how does the Potency read?
The Potency was “inactive”.

Which Potency does the source give for `O=C(O)C(c1ccc(Cl)cc1)c1ccc(Cl)cc1` here?
Its Potency is “inactive”.

For `O=C(NS(=O)(=O)/C=C/c1cccs1)c1ccc(F)cc1Br`, which Potency is on record?
The Potency was “inactive”.

For `O=C(O)C1CCC(C(=O)O)CC1` (centres undefined), which Potency is on record?
Its Potency is “inactive”.

For `CC(=O)OC/C=C/c1ccccc1`, which Potency is on record?
Its Potency is “inactive”.

With `c1ccc(-c2nc[nH]c2-c2ccccc2)cc1` as the molecule, how does the Potency read?
The Potency was “inactive”.

With `CN1CCC(OC(c2ccccc2)c2ccccc2)CC1` as the molecule, how does the Potency read?
Its Potency is “inactive”.

For `CC(=O)OCCc1ccccc1`, which Potency is on record?
Its Potency is “inactive”.

For `Cc1ccc(C(C)c2ccc(C)c(C)c2)cc1C`, which Potency is on record?
Its Potency is “inactive”.

system: not listed separately; assay: Human pregnane X receptor (PXR) small molecule agonists, qHTS cell viability counter screen (AID 1346977); conditions: PXR-Luc HepG2 viability, CellTiter-Fluor, 24 h; series mostly up to 92.4 µM; further: nearly all actives have a fitted effect of over 50% in size; further: potency means the concentration at half of the fitted maximal effect
Summary of the method: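 Cytotoxicity counter screen run in the same wells as the PXR luciferase assay, using PXR-Luc HepG2 cells in charcoal-stripped serum medium. Viability: CellTiter-Fluor fluorescence after 24hr compound treatment.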

Which Potency does the source give for `CC(C)=CCCC(C)CC=O` (centres undefined) here?
The Potency was “inactive”.

For `CN(c1nccc(=O)[nH]1)C1CCN(c2nc3ccccc3n2Cc2ccc(F)cc2)CC1`, which Potency is on record?
The Potency was “inactive”.

Which Potency does the source give for `CC1(C)CCC(C)(C)c2cc(NC(=O)c3ccc(C(=O)O)cc3)ccc21` here?
The Potency was “inactive”.

With `CCCCOC(=O)c1ccccc1C(=O)OCC(CC)CCCC` (centres undefined) as the molecule, how does the Potency read?
Its Potency is “inactive”.

For `O=C(c1ccccc1)c1ccc2n1CCC2C(=O)O` (centres undefined), which Potency is on record?
Its Potency is “inactive”.

For `CCN(CC)C(C)CN1c2ccccc2Sc2ccccc21` (centres undefined), which Potency is on record?
The Potency was “inactive”.

With `CC(O)C1CCCCC1` (centres undefined) as the molecule, how does the Potency read?
The Potency was “inactive”.

For `COCCCCCCCCOCCC[Si](C)(O[Si](C)(C)C)O[Si](C)(C)C`, which Potency is on record?
Its Potency is 30.6 µM (active).

For `CCCCCCOC(=O)CCC`, which Potency is on record?
The Potency was “inactive”.

Which Potency does the source give for `COCCO` here?
The Potency was “inactive”.

For `C=C(C)C(=O)OCCN(C)C`, which Potency is on record?
The Potency was “inactive”.

Which Potency does the source give for `CC(C)(C)c1ccc(S)cc1` here?
The Potency was “inactive”.

For `CCOc1ccc2[nH]cc(C(=O)NCc3ccccc3)c(=O)c2n1`, which Potency is on record?
Its Potency is “inactive”.

Which Potency does the source give for `O=c1[nH]cnc2ccccc12` here?
The Potency was “inactive”.

For `CN1CCN(C2=Nc3ccccc3Sc3ccc(Cl)cc32)CC1`, which Potency is on record?
Its Potency is “inactive”.

Which Potency does the source give for `Cc1ccccn1` here?
Its Potency is “inactive”.

With `S=C(S)NCCNC(=S)S` as the molecule, how does the Potency read?
Its Potency is “inactive”.

Which Potency does the source give for `O=C(O)Cc1cc(I)c(Oc2ccc(O)c(I)c2)c(I)c1` here?
Its Potency is “inactive”.

Which Potency does the source give for `CC(=O)N(O)CCCCCNC(=O)CCC(=O)N(O)CCCCCNC(=O)CCC(=O)N(O)CCCCCN` here?
The Potency was “inactive”.

Which Potency does the source give for `C=CCCCCCC` here?
Its Potency is “inactive”.

With `O=C1CCCCCO1` as the molecule, how does the Potency read?
Its Potency is “inactive”.

Which Potency does the source give for `FC(F)(F)C(F)(F)C(F)(F)C(F)(F)C(F)(F)C(F)(F)CCI` here?
The Potency was “inactive”.

Which Potency does the source give for `O=C(c1ccc(O)cc1)c1ccc(O)cc1` here?
Its Potency is “inactive”.

For `O=C(O)C(c1ccc(Cl)cc1)c1ccc(Cl)cc1`, which Potency is on record?
The Potency was “inactive”.

With `O=C(NS(=O)(=O)/C=C/c1cccs1)c1ccc(F)cc1Br` as the molecule, how does the Potency read?
Its Potency is “inactive”.

For `O=C(O)C1CCC(C(=O)O)CC1` (centres undefined), which Potency is on record?
The Potency was “inactive”.

For `CC(=O)OC/C=C/c1ccccc1`, which Potency is on record?
The Potency was “inactive”.

Which Potency does the source give for `c1ccc(-c2nc[nH]c2-c2ccccc2)cc1` here?
Its Potency is “inactive”.

Which Potency does the source give for `CC(=O)OCCc1ccccc1` here?
Its Potency is “inactive”.

With `Cc1ccc(C(C)c2ccc(C)c(C)c2)cc1C` as the molecule, how does the Potency read?
Its Potency is “inactive”.

system: not listed separately; assay: Caspase-3/7 induction in HepG2 cells by small molecules, qHTS assay (AID 1346978); conditions: HepG2 caspase-3/7 activation, Caspase-Glo luminescence, 17 h; series mostly up to 92.4 µM; further: nearly all actives have a fitted effect of over 15% in size
Summary of the method: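 Wild-type HepG2 cells, 2,000/well, settled 5 hr at 37 C and 5% CO2, then compound-treated for 17 hr; caspase-3/7 activity read by luminescent Caspase-Glo 3/7 after 30 min at room temperature.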

For `CC(C)=CCCC(C)CC=O` (centres undefined), which outcome is on record?
The outcome was “inactive”.

For `CN(c1nccc(=O)[nH]1)C1CCN(c2nc3ccccc3n2Cc2ccc(F)cc2)CC1`, which outcome is on record?
The outcome was “inactive”.

For `CC1(C)CCC(C)(C)c2cc(NC(=O)c3ccc(C(=O)O)cc3)ccc21`, which outcome is on record?
Its outcome is “inactive”.

With `CCCCOC(=O)c1ccccc1C(=O)OCC(CC)CCCC` (centres undefined) as the molecule, how does the outcome read?
The outcome was “inactive”.

With `O=C(c1ccccc1)c1ccc2n1CCC2C(=O)O` (centres undefined) as the molecule, how does the outcome read?
The outcome was “inactive”.

Which outcome does the source give for `CCN(CC)C(C)CN1c2ccccc2Sc2ccccc21` (centres undefined) here?
Its outcome is “inactive”.

For `O=C(Nc1ccccc1)OCC(CN1CCCCC1)OC(=O)Nc1ccccc1` (centres undefined), which outcome is on record?
Its outcome is “inactive”.

For `CC(O)C1CCCCC1` (centres undefined), which outcome is on record?
Its outcome is “inactive”.

For `Cc1nc2ccccc2n1Cc1ccc(Cl)cc1`, which outcome is on record?
The outcome was “inactive”.

With `COCCCCCCCCOCCC[Si](C)(O[Si](C)(C)C)O[Si](C)(C)C` as the molecule, how does the outcome read?
The outcome was “inactive”.

Which outcome does the source give for `CCCCCCOC(=O)CCC` here?
The outcome was “inactive”.

For `C=C(C)C(=O)OCCN(C)C`, which outcome is on record?
The outcome was “inactive”.

For `CC(C)(C)c1ccc(S)cc1`, which outcome is on record?
Its outcome is “inactive”.

With `CCOc1ccc2[nH]cc(C(=O)NCc3ccccc3)c(=O)c2n1` as the molecule, how does the outcome read?
The outcome was “inactive”.

With `O=c1[nH]cnc2ccccc12` as the molecule, how does the outcome read?
Its outcome is “inactive”.

For `Cc1ccccn1`, which outcome is on record?
The outcome was “inactive”.

With `N#Cc1c(F)cccc1F` as the molecule, how does the outcome read?
The outcome was “inactive”.

For `S=C(S)NCCNC(=S)S`, which outcome is on record?
Its outcome is “inactive”.

Which outcome does the source give for `CN(C)CC/C=C1\c2ccccc2COc2ccccc21` here?
The outcome was “inactive”.

For `O=C(O)Cc1cc(I)c(Oc2ccc(O)c(I)c2)c(I)c1`, which outcome is on record?
The outcome was “inactive”.

For `CC(=O)N(O)CCCCCNC(=O)CCC(=O)N(O)CCCCCNC(=O)CCC(=O)N(O)CCCCCN`, which outcome is on record?
Its outcome is “inactive”.

For `O=S1(=O)c2cccc3cccc(c23)N1CCCN1CCN(c2ccc(F)cc2)CC1`, which outcome is on record?
The outcome was “inactive”.

Which outcome does the source give for `C=CCCCCCC` here?
Its outcome is “inactive”.

Which outcome does the source give for `O=C1CCCCCO1` here?
The outcome was “inactive”.

With `FC(F)(F)C(F)(F)C(F)(F)C(F)(F)C(F)(F)C(F)(F)CCI` as the molecule, how does the outcome read?
The outcome was “inactive”.

For `O=C(c1ccc(O)cc1)c1ccc(O)cc1`, which outcome is on record?
Its outcome is “inactive”.

Which outcome does the source give for `O=C(NS(=O)(=O)/C=C/c1cccs1)c1ccc(F)cc1Br` here?
Its outcome is “inactive”.

Which outcome does the source give for `c1ccc(-c2nc[nH]c2-c2ccccc2)cc1` here?
Its outcome is “inactive”.

With `CN1CCC(OC(c2ccccc2)c2ccccc2)CC1` as the molecule, how does the outcome read?
The outcome was “inactive”.

Which outcome does the source give for `CC(=O)OCCc1ccccc1` here?
Its outcome is “inactive”.

For `Cc1ccc(C(C)c2ccc(C)c(C)c2)cc1C`, which outcome is on record?
The outcome was “inactive”.
